Experimental data: PubChem BioAssay (Tox21)
Several values for one entry are separate records, joined by “and”; a condition that tells them apart may be missing. Equal entries are not always repeated. Records with an inconclusive call do not appear. A structure can be active in one record and inactive in another. Activity calls are given as the source filed them. The call rests on the fitted dose curve; in most records, active means well fitted curve in the direction sought with a large enough effect in the repeat runs; inconclusive means weak or mixed curves; inactive means no such curve, though single readings can be large; an effect the other way counts as inactive or inconclusive.

How the values were obtained:
[1] = Caspase-3/7 induction in HepG2 cells by small molecules, qHTS assay (AID 1346978); further: nearly all actives have a fitted effect of over 15% in size; further: potency means the concentration at half of the fitted maximal effect
How it was run: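 Wild-type HepG2 cells, 2,000/well, settled 5 hr at 37 C and 5% CO2, then compound-treated for 17 hr; caspase-3/7 activity read by luminescent Caspase-Glo 3/7 after 30 min at room temperature.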

[2] = Caspase-3/7 induction in CHO-K1 cells by small molecules, qHTS cell viability counter screen (AID 1346979); further: nearly all actives have a fitted effect of over 35% in size; further: potency means the concentration at half of the fitted maximal effect
How it was run: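 Multiplexed with Caspase-Glo 3/7 in CHO-K1 cells, this counter screen added CellTiter-Fluor after 16hr of compound exposure and recorded fluorescence 1hr later.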

[3] = Caspase-3/7 induction in CHO-K1 cells by small molecules, qHTS assay (AID 1346980); further: nearly all actives have a fitted effect of over 15% in size
How it was run: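 Wild-type CHO-K1 cells exposed to compounds for 17hr at 37 C, 5% CO2. Caspase-3/7 activity then measured by Caspase-Glo 3/7 luminescence after 30min at room temperature.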

[4] = target: Nuclear receptor subfamily 1 group I member 2 (Homo sapiens) (UniProt O75469); test: Human pregnane X receptor (PXR) small molecule agonists, qHTS assay (AID 1346982); further: nearly all actives have a fitted effect of over 35% in size; further: potency means the concentration at half of the fitted maximal effect
How it was run: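 Agonist mode: luminescence from ONE-Glo after 24 h compound exposure at 37C in HepG2 cells carrying hPXR-responsive CYP3A4 luciferase, plated in charcoal-stripped serum medium 5 h beforehand.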

[5] = target: Cytochrome P450 2D6 (Homo sapiens) (UniProt P10635); test: Cytochrome P450 Family 2 Subfamily D Member 6 (CYP2D6) small molecule antagonists: luciferase reporter qHTS assay (AID 1671196); further: nearly all actives have a fitted effect of over 50% in size; further: potency means the concentration at half of the fitted maximal effect
How it was run: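 CYP2D6 activity was followed as luminescence from its luciferin product after a 1 h NADPH-driven reaction at room temperature. Enzyme-substrate mix and compound were pre-incubated for 10 min, and the signal was read 20 min after adding detection reagent.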

[6] = target: Cytochrome P450 2C19 (Homo sapiens) (UniProt P33261); test: Cytochrome P450 Family 2 Subfamily C Member 19 (CYP2C19) small molecule antagonists: luciferase reporter qHTS assay (AID 1671197); further: nearly all actives have a fitted effect of over 65% in size; further: potency means the concentration at half of the fitted maximal effect
How it was run: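 Inhibition of CYP2C19 was scored from loss of luminescence in a P450-Glo proluciferin substrate assay, NADPH-started and run 1 h at 37C, with ketoconazole as positive control.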

[7] = target: Cytochrome P450 2C9 (Homo sapiens) (UniProt P11712); test: Cytochrome P450 Family 2 Subfamily C Member 9 (CYP2C9) small molecule antagonists: luciferase reporter qHTS assay (AID 1671198); further: nearly all actives have a fitted effect of over 50% in size; further: potency means the concentration at half of the fitted maximal effect
How it was run: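 P450-Glo proluciferin substrate with CYP2C9 enzyme; 10 min RT preincubation, then NADPH regeneration 1 h at 37C; luciferin detection reagent 20 min RT, luminescence in relative luminescence units.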

[8] = target: Cytochrome P450 1A2 (Homo sapiens) (UniProt P05177); test: Cytochrome P450 Family 1 Subfamily A Member 2 (CYP1A2) small molecule antagonists: luciferase reporter qHTS assay (AID 1671199); further: nearly all actives have a fitted effect of over 50% in size; further: potency means the concentration at half of the fitted maximal effect
How it was run: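 Luminescence from luciferin formed by CYP1A2 from a proluciferin substrate, read 20 min after detection reagent. Compound was pre-incubated 10 min with enzyme-substrate, and reaction started with NADPH regeneration solution for 1 h at room temperature; furafylline control.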

[9] = target: Voltage-gated inwardly rectifying potassium channel KCNH2 (Homo sapiens) (UniProt Q12809); test: Human Ether-a-go-go-Related Gene (hERG) channel small molecule antagonists: fluorescence cell-based qHTS assay (AID 1671200); further: nearly all actives have a fitted effect of over 50% in size; further: potency means the concentration at half of the fitted maximal effect
How it was run: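 Cell line hERG-U2OS; dye FluxOR II, 1 h RT dark; Tl+ stimulus; ex 480/em 540 nm, read each second for 2 min.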

[10] = target: Cytochrome P450 3A4 (Homo sapiens) (UniProt P08684); test: Cytochrome P450 Family 3 Subfamily A Member 4 (CYP3A4) small molecule antagonists: luciferase reporter qHTS assay (AID 1671201); further: nearly all actives have a fitted effect of over 50% in size; further: potency means the concentration at half of the fitted maximal effect
How it was run: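 Room-temperature assay throughout: 10 min compound–enzyme/substrate preincubation, 1 h reaction after NADPH regeneration solution, 20 min detection. Luciferin formed from proluciferin substrate is quantified by luminescence.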

[11] = target: Nuclear receptor subfamily 1 group I member 2 (Rattus norvegicus) (UniProt Q9R1A7); test: Rat pregnane X receptor (rPXR) activation by small molecules, qHTS assay (AID 1346983); conditions: rPXR luciferase reporter cells, One-Glo luminescence, 24 h; stronger effect = higher value; further: nearly all actives have a fitted effect of over 20% in size
How it was run: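 Cell-based rPXR activation assay: rPXR cells, 2,000 per well, rested 5hr at 37 C, then exposed to compounds in DMSO for 24 hr at 37 C. Luciferase activity read by One-Glo luminescence after 30 min at room temperature.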

[12] = Caspase-3/7 induction in HepG2 cells by small molecules, qHTS cell viability counter screen (AID 1346981); further: series mostly up to about 92 µM; nearly all actives have a fitted effect of over 30% in size
How it was run: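 CellTiter-Fluor fluorescence measured viability in the same wells used for Caspase-Glo 3/7. HepG2 (wild type) at 2,000 cells/well were pre-incubated 5 hr, dosed, and given reagent at 16 hr, with 1 hr further at 37C.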
On the % scale 0 is the no-effect control and ±100 the full control effect.

Sequence of Voltage-gated inwardly rectifying potassium channel KCNH2 (Homo sapiens) (Q12809 whole entry, looked up): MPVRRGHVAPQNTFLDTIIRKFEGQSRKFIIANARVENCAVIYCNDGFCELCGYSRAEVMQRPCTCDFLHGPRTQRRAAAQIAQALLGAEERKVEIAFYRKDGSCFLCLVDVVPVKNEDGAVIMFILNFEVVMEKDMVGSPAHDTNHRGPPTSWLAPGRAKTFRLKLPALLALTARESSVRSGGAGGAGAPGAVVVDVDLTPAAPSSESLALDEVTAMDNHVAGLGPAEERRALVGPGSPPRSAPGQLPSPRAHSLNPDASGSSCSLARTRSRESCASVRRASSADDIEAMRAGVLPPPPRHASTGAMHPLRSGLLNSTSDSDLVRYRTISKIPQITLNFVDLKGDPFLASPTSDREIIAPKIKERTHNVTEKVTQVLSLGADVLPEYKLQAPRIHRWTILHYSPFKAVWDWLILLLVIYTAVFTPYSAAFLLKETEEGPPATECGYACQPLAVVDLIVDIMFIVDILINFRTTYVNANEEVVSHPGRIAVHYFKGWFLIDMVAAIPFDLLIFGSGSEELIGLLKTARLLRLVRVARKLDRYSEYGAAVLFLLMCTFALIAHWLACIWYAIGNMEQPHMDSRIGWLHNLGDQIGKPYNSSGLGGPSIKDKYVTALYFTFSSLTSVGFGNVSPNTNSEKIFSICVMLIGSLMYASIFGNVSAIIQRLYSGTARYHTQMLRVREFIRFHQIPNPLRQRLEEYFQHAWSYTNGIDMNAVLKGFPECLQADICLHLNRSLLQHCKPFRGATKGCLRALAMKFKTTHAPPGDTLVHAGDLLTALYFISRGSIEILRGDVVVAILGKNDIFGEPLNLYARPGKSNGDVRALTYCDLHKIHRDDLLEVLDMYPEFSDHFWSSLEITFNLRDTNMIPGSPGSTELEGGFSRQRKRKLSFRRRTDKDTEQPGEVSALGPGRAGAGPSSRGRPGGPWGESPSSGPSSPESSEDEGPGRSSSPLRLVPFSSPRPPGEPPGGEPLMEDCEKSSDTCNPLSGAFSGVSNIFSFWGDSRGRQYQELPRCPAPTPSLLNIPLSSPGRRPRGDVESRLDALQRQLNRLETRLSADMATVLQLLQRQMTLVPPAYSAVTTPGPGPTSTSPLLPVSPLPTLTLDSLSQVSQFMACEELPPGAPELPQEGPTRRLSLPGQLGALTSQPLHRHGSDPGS
Sequence of Nuclear receptor subfamily 1 group I member 2 (Homo sapiens) (O75469 whole entry, looked up): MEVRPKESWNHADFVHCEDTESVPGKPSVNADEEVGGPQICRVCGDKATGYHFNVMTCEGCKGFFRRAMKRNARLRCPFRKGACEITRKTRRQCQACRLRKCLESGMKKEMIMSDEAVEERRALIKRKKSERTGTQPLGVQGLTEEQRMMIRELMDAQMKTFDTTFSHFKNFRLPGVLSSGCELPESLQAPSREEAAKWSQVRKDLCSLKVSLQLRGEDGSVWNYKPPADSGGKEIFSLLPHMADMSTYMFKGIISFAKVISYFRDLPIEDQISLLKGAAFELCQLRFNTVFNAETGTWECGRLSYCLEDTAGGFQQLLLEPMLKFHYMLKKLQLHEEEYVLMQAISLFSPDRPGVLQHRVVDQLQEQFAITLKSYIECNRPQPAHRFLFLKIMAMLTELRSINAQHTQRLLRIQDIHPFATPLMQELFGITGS
Sequence of Cytochrome P450 2C19 (Homo sapiens) (P33261 whole entry, looked up): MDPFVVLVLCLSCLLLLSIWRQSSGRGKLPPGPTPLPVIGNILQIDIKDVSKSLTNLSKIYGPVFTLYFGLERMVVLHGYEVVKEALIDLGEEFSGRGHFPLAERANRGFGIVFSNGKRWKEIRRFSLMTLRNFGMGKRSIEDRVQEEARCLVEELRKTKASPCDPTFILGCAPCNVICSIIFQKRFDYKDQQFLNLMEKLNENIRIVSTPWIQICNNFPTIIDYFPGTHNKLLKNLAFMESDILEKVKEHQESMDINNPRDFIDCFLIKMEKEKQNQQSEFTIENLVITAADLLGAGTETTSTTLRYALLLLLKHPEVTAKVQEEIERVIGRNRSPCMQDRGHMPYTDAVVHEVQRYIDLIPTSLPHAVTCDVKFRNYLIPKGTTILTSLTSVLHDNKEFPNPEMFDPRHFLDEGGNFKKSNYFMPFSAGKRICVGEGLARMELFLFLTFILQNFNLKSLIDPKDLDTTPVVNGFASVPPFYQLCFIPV
Sequence of Cytochrome P450 2D6 (Homo sapiens) (P10635 whole entry, looked up): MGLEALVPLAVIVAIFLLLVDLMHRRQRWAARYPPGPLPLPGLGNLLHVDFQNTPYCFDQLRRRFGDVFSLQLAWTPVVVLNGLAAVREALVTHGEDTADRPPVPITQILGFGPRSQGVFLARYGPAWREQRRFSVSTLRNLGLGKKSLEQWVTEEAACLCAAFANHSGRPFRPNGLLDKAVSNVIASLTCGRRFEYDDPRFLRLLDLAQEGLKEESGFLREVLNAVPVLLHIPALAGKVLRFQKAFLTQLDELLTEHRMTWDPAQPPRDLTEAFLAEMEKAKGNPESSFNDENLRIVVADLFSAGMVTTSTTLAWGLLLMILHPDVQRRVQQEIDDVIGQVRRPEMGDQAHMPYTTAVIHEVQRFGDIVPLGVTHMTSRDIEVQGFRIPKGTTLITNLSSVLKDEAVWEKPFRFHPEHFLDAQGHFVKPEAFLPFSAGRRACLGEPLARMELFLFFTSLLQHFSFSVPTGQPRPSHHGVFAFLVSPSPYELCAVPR
Sequence of Cytochrome P450 3A4 (Homo sapiens) (P08684 whole entry, looked up): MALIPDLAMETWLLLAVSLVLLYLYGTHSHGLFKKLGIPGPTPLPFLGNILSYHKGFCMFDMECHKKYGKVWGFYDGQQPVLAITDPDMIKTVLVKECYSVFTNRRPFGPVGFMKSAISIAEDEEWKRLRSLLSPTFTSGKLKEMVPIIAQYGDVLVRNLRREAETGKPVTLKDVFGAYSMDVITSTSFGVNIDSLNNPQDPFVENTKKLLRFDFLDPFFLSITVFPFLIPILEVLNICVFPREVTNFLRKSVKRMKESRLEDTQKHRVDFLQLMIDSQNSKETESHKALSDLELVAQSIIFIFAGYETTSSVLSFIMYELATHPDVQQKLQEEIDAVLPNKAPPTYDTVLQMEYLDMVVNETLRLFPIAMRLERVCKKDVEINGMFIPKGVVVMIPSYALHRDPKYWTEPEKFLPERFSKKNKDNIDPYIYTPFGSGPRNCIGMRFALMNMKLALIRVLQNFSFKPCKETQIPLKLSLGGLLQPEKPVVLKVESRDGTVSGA
Sequence of Cytochrome P450 2C9 (Homo sapiens) (P11712 whole entry, looked up): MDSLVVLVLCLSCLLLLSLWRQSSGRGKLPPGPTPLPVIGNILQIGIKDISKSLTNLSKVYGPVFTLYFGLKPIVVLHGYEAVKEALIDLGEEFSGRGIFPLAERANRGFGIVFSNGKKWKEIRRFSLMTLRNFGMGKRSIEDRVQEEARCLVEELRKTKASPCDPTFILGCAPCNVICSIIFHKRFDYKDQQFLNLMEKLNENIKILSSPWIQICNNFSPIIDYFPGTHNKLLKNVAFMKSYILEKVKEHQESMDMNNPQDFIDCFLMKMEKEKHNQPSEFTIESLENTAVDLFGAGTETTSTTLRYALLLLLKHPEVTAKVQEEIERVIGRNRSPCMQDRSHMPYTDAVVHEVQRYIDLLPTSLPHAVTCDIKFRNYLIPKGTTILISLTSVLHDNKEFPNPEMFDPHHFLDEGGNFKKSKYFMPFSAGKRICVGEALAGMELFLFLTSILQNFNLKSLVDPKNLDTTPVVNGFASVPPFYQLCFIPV
Sequence of Cytochrome P450 1A2 (Homo sapiens) (P05177 whole entry, looked up): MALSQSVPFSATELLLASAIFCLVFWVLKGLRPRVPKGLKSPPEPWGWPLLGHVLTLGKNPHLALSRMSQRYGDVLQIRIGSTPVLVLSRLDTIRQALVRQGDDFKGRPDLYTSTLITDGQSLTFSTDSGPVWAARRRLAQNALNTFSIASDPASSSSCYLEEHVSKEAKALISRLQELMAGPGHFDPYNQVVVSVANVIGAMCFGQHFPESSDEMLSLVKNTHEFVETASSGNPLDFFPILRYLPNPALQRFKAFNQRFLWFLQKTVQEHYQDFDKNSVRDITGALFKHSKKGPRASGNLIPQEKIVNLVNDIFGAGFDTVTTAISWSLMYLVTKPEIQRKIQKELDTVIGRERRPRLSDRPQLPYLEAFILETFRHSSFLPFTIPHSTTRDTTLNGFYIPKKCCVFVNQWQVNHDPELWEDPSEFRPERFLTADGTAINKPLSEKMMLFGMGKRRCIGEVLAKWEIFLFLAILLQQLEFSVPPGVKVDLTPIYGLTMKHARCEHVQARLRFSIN
Sequence of Nuclear receptor subfamily 1 group I member 2 (Rattus norvegicus) (Q9R1A7 whole entry, looked up): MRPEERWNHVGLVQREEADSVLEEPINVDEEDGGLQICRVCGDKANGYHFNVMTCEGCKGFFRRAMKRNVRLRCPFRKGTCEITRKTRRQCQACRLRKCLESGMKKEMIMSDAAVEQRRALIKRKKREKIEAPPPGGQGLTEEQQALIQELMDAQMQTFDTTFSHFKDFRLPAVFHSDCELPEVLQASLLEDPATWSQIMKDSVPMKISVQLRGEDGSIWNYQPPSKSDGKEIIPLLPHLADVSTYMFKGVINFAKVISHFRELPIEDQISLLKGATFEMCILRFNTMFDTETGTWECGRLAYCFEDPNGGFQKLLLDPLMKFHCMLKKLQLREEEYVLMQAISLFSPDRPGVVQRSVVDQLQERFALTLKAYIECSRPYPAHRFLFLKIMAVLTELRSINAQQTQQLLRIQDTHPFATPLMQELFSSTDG

C=C(C)C1CC=C(C)C(OC(C)=O)C1 (stereo unspecified)
28.1 µM (active) and inactive: Potency [5]
inactive: Potency [1] | Potency [2] | Potency [3] | Potency [4] | Potency [6] | Potency [7] | Potency [8] | Potency [9] | Potency [10]

Cc1cc(C2(c3cc(C)c(O)cc3C)OS(=O)(=O)c3ccccc32)c(C)cc1O
active: Potency [2] 30.6 µM and 13.7 µM | Potency [5] 39.9 µM | Potency [6] 7.97 µM and 17.8 µM | Potency [7] 5.03 µM and 7.96 µM | Potency [8] 31.7 µM | Potency [10] 2 µM and 2.52 µM
inactive: Potency [1] | Potency [3] | Potency [9]
61.1 µM (active) and inactive: Potency [4]

CC(=O)CC(=O)Nc1ccc2[nH]c(=O)[nH]c2c1
inactive: Potency [1] | Potency [2] | Potency [3] | Potency [4] | Potency [5] | Potency [6] | Potency [9] | Potency [10]
active: Potency [8] 39.9 µM

CCOC(=O)C(C)C(C)=O (stereo unspecified)
inactive: Potency [1] | Potency [2] | Potency [3] | Potency [4] | Potency [5] | Potency [6] | Potency [7] | Potency [9] | Potency [10]
active: Potency [8] 35.8 µM

CNC1(C)C2CCC(C2)C1(C)C (stereo unspecified)
inactive: Potency [1] | Potency [2] | Potency [3] | Potency [4] | Potency [5] | Potency [7] | Potency [8] | Potency [9]

O=C1Nc2ccccc2C1(c1ccc(O)cc1)c1ccc(O)cc1
61.1 µM (active) and inactive: Potency [4]
inactive: Potency [1] | Potency [3] | Potency [8] | Potency [9]
active: Potency [6] 17.8 µM and 9.77 µM | Potency [7] 6.33 µM and 3.89 µM

CCCCCCCCCCCCCC[P+](CCCC)(CCCC)CCCC
inactive: Potency [3] | Potency [10]
active: Potency [1] 48.6 µM | Potency [2] 2.42 µM and 7.7 µM | Potency [4] 2.16 µM and 6.86 µM | Potency [5] 223 nM and 399 nM | Potency [6] 56.1 µM and 39.9 µM | Potency [7] 28.1 µM and 50.2 µM | Potency [8] 70.6 µM and 79.6 µM | Potency [9] 194 nM and 275 nM

Nc1ccc2cc3ccccc3cc2c1
active: Potency [4] 27.8 µM and 21.7 µM | Potency [6] 72.3 µM and 35.6 µM | Potency [7] 32.3 µM and 31.7 µM | Potency [8] 4.06 µM and 2.24 µM | Potency [10] 9.1 µM and 12.6 µM
inactive: Potency [1] | Potency [2] | Potency [3] | Potency [9]

O=C(O[C@@H]1Cc2c(O)cc(O)cc2O[C@@H]1c1cc(O)c(O)c(O)c1)c1cc(O)c(O)c(O)c1
50.4 µM (active) and inactive: Potency [6]
inactive: Potency [1] | Potency [3] | Potency [4] | Potency [8] | Potency [9]
active: Potency [2] 30.7 µM and 52.5 µM | Potency [7] 40 µM and 27.2 µM | Potency [10] 35.7 µM and 48.5 µM

Nc1cc(Cl)c(-c2cc(Cl)c(N)cc2Cl)cc1Cl
inactive: Potency [3] | Potency [9]
active: Potency [2] 30.6 µM and 54.5 µM | Potency [4] 24.3 µM and 19.3 µM | Potency [6] 10 µM and 7.1 µM | Potency [8] 11.2 µM and 12.6 µM | Potency [10] 2 µM and 3.56 µM

COC(=O)c1cccc(C(=O)OC)c1
active: Potency [8] 12.4 µM and 11.2 µM
inactive: Potency [1] | Potency [2] | Potency [3] | Potency [4] | Potency [5] | Potency [6] | Potency [7] | Potency [9] | Potency [10]

CCCOC(=O)c1cc(O)c(O)c(O)c1
active: Potency [2] 48.3 µM and 30.6 µM | Potency [4] 27.3 µM | Potency [5] 31.6 µM and 35.6 µM | Potency [6] 79.3 µM and 56.4 µM | Potency [8] 39.7 µM and 39.9 µM
inactive: Potency [1] | Potency [3] | Potency [9] | Potency [10]

CC1COc2c(N3CCN(C)CC3)c(F)cc3c(=O)c(C(=O)O)cn1c23 (stereo unspecified)
inactive: Potency [1] | Potency [2] | Potency [3] | max activation [11] -3.36% | Potency [5] | Potency [6] | Potency [7] | Potency [8] | Potency [9]

CC(C)(c1ccccc1)c1ccc(Nc2ccc(C(C)(C)c3ccccc3)cc2)cc1
inactive: Potency [1] | Potency [3] | Potency [12] | Potency [4] | Potency [5] | Potency [6] | Potency [8] | Potency [9]
active: Potency [7] 3.55 µM and 5.64 µM
